Test results published in PubChem BioAssay (NCI).
This is part of a sample that, as a whole, favours compounds with a hit. Of some 83,000 tested, about 20% had one in any assay.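 Single-dose data. Exposure time 48 hours. Values below 10 considered active.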 Active and inactive are the calls of the source.

How the values were obtained:
Assay in all cases: NCI-60 one-dose screen, 48 h (100 = growth as untreated, 0 = no growth, -100 = all killed)
Conditions in all cases: 10 µM unless noted
NCI-H23 lung = system: NCI-H23 lung
NCI-H226 lung = system: NCI-H226 lung
NCI-H322M lung = system: NCI-H322M lung
HOP-62 NSCLC = system: HOP-62 NSCLC
HOP-92 NSCLC = system: HOP-92 NSCLC
NCI-H522 lung = system: NCI-H522 lung
A549/ATCC NSCLC = system: A549/ATCC NSCLC
786-0 renal = system: 786-0 renal
COLO 205 colon = system: COLO 205 colon
DU-145 prostate = system: DU-145 prostate
K-562 leukemia = system: K-562 leukemia
MALME-3M melanoma = system: MALME-3M melanoma
MDA-MB-231 breast = system: MDA-MB-231 breast
RXF 393 renal = system: RXF 393 renal
SF-268 CNS = system: SF-268 CNS
SF-295 CNS = system: SF-295 CNS
SF-539 CNS = system: SF-539 CNS
UACC-257 melanoma = system: UACC-257 melanoma
M14 melanoma = system: M14 melanoma
NCI-H460 lung = system: NCI-H460 lung

Measured: growth

CC(C)=CC(=O)N[C@H]1CC[C@]2(C)C3CC[C@]4(C)C(C(C)N(C)C)=CCC4C3CCC2[C@H]1O (some centres not stated)
inactive: NCI-H23 lung 65% | NCI-H226 lung 99.6% | NCI-H322M lung 57.5% | HOP-62 NSCLC 66.6% | HOP-92 NSCLC 41% | NCI-H522 lung 89.4% | A549/ATCC NSCLC 75.5% | 786-0 renal 48.2% | DU-145 prostate 71.9% | K-562 leukemia 19.5% | MDA-MB-231 breast 44.2% | RXF 393 renal 26.8% | SF-295 CNS 59.2%
active: COLO 205 colon -14.9% | MALME-3M melanoma -27.3% | SF-268 CNS 9.05% | SF-539 CNS -32.2% | UACC-257 melanoma -26.8% | M14 melanoma -56.3%

Cn1cc(-c2nc3c(F)cc4[nH]ncc4c3c3c2CCCC3)c(C(F)(F)F)n1
active: HOP-92 NSCLC -7.54% | NCI-H522 lung 0.529%
inactive: NCI-H23 lung 37.7% | NCI-H226 lung 67.3% | NCI-H322M lung 47.6% | HOP-62 NSCLC 31% | A549/ATCC NSCLC 17.3% | 786-0 renal 42.7% | COLO 205 colon 35.6% | DU-145 prostate 52.3% | K-562 leukemia 19.3% | MALME-3M melanoma 59.7% | MDA-MB-231 breast 48.9% | RXF 393 renal 23% | SF-268 CNS 47.7% | SF-295 CNS 49.2% | SF-539 CNS 27.9% | UACC-257 melanoma 53.5% | M14 melanoma 30.1%

COCC(=O)Oc1cc(-c2ccc(C)cc2C)c(OC(=O)COC)c(-c2ccc(C)cc2C)c1
inactive: NCI-H23 lung 68.8% | NCI-H226 lung 59.8% | NCI-H322M lung 79% | HOP-62 NSCLC 61.5% | HOP-92 NSCLC 66.7% | NCI-H522 lung 30.9% | A549/ATCC NSCLC 43.7% | 786-0 renal 69.6% | COLO 205 colon 48.4% | K-562 leukemia 40.8% | MALME-3M melanoma 85.3% | MDA-MB-231 breast 49.7% | RXF 393 renal 73.5% | SF-268 CNS 44.5% | SF-295 CNS 57.5% | SF-539 CNS 45.7% | UACC-257 melanoma 71.2% | M14 melanoma 65.1%
active: DU-145 prostate -16.9%

FC(F)(F)c1[nH]ncc1-c1nc2ccc3[nH]ncc3c2c2c1CCCC2
active: NCI-H23 lung 7.15% | NCI-H322M lung 3.13% | HOP-62 NSCLC 1.07% | NCI-H522 lung -16.9% | A549/ATCC NSCLC 0.818% | 786-0 renal -23.8% | COLO 205 colon -8.58% | DU-145 prostate 6.89% | MALME-3M melanoma 8.51% | RXF 393 renal -62.9% | SF-268 CNS 8.87% | SF-539 CNS -35.1%
inactive: NCI-H226 lung 10.1% | HOP-92 NSCLC 31.2% | K-562 leukemia 18.7% | MDA-MB-231 breast 14.5% | SF-295 CNS 24.3% | UACC-257 melanoma 17.6% | M14 melanoma 12.5%

O=S(=O)(N=C1C(Cl)=C(Cl)C(=NS(=O)(=O)c2ccccc2)C(Cl)=C1Cl)c1ccccc1
inactive: NCI-H23 lung 73.3% | NCI-H226 lung 97.5% | NCI-H322M lung 97.4% | HOP-62 NSCLC 91.5% | HOP-92 NSCLC 134% | NCI-H522 lung 39.3% | A549/ATCC NSCLC 74.4% | 786-0 renal 118% | COLO 205 colon 98.4% | DU-145 prostate 20.5% | K-562 leukemia 65.6% | MALME-3M melanoma 113% | MDA-MB-231 breast 98.8% | RXF 393 renal 64.7% | SF-268 CNS 87.1% | SF-295 CNS 64.2% | SF-539 CNS 109% | UACC-257 melanoma 68.9% | M14 melanoma 94.1%

CN1C(=O)/C(=C/c2ccc(C(=O)Nc3ncc(Cc4cc(Cl)ccc4Cl)s3)cc2)SC1=S
inactive: NCI-H23 lung 67.6% | NCI-H226 lung 68.5% | NCI-H322M lung 76.7% | HOP-62 NSCLC 72.4% | HOP-92 NSCLC 50.2% | NCI-H522 lung 62.5% | A549/ATCC NSCLC 73.3% | 786-0 renal 87.9% | COLO 205 colon 89.2% | DU-145 prostate 73.7% | K-562 leukemia 54.7% | MALME-3M melanoma 69.4% | MDA-MB-231 breast 75.7% | RXF 393 renal 60.1% | SF-268 CNS 71% | SF-295 CNS 65.8% | SF-539 CNS 79.8% | UACC-257 melanoma 91.8% | M14 melanoma 46.5%

CSc1ccc2c3c(n(CCCn4ccnc4)c(=O)c2c1)-c1ccccc1C3=O
active: SF-539 CNS 4.89%
inactive: NCI-H23 lung 30.7% | NCI-H226 lung 69.2% | NCI-H322M lung 71.7% | HOP-62 NSCLC 34.7% | NCI-H460 lung 11.5% | HOP-92 NSCLC 83.2% | NCI-H522 lung 19.3% | 786-0 renal 20.4% | COLO 205 colon 57.9% | DU-145 prostate 28.5% | K-562 leukemia 35.6% | MALME-3M melanoma 87.8% | MDA-MB-231 breast 91.4% | RXF 393 renal 46.3% | SF-268 CNS 31.7% | SF-295 CNS 12.1% | UACC-257 melanoma 71% | M14 melanoma 26.6%

CCCCCc1ccc(S(=O)(=O)Nc2cc(-c3csc(NC(C)=O)n3)ccc2N2CCN(C)CC2)cc1
active: COLO 205 colon -38.9% | K-562 leukemia -32.6% | MALME-3M melanoma -47.1% | UACC-257 melanoma -21.9% | M14 melanoma -52.4%
inactive: NCI-H23 lung 65.5% | NCI-H226 lung 94.1% | NCI-H322M lung 73.2% | HOP-62 NSCLC 83.3% | HOP-92 NSCLC 36% | NCI-H522 lung 67.3% | A549/ATCC NSCLC 55.8% | 786-0 renal 56.7% | DU-145 prostate 75.8% | MDA-MB-231 breast 51.8% | RXF 393 renal 33.3% | SF-268 CNS 72% | SF-295 CNS 49.9% | SF-539 CNS 61.6%
